Calls of active or inactive are those of the source.
Tests used:
[1] = biological target: Albumin (Bos taurus) (UniProt P02769); test: bovine serum albumin binders on microarray, profiling panel, artefact control for SMM control protein annotation, biochemical, small-molecule microarray, Alexa647 label, 635/667 nm fluorescence (AID 1118); details: BSA-A647 binding, fluorescence 635 nm, higher = more signal;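 also: score merges 667 nm emission intensity and signal-to-noise per printed compound spot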
[2] = small-molecule microarray binders of probe aXIP, primary screen, biochemical, NeuroSMM set, 635/667 nm fluorescence (AID 1119); details: higher = more signal, called active from +8 up or from −8 down;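 also: probe is the protein aXip251-270 applied at 1 µg/mL to compound-printed slides; binding of probe to printed compounds measured as 667 nm fluorescence plus signal to noise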
[3] = small-molecule binders of probe aNOTCH3, primary screen, biochemical, small-molecule microarray, 635/667 nm fluorescence (AID 1120); details: higher = more signal;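 also: probe is a biotin-tagged antibody raised against NOTCH3 rather than NOTCH3 protein; score merges spot fluorescence near 667 nm with spot signal to noise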
[4] = small-molecule binders of probe aNOTCH2, primary screen, biochemical, small-molecule microarray, 635/667 nm fluorescence (AID 1121); details: higher = more signal;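 also: score merges feature fluorescence read at 667 nm with its signal to noise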
[5] = biological target: Carbonic anhydrase 2 (Homo sapiens) (UniProt P00918); test: CAII small-molecule binders, profiling panel, biochemical, small-molecule microarray, Alexa647-labelled CAII (AID 1122); details: CAII-A647 binding fluorescence, higher = more signal
[6] = COS7 lysate on small-molecule microarray, probe aHis, 635 nm (AID 1123); details: COS7 cell lysate, fluorescence, higher = more signal;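 also: z-score combines 667nm fluorescence intensity with signal-to-noise per printed compound spot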
[7] = compound binding in COS7 lysate, probe aLAP1, primary screen, cell lysate, small-molecule microarray (AID 1124); details: probe aLAP1, fluorescence, higher = more signal;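 also: lysate comes from COS7 cells expressing LAP1 and is applied at 0.3 µg/mL; score merges spot fluorescence near 667 nm with signal-to-noise over triplicate slides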
[8] = tested on: Sam68 (KHDRBS1); test: Sam68 small-molecule binders, primary screen, biochemical, small-molecule microarray, 635 nm fluorescence (AID 1125); details: small-molecule microarray binding, higher = more signal;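 also: score merges 667 nm channel intensity with signal to noise over triplicate slides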
[9] = tested on: Chordin-like protein 2 (CHRDL2); test: CHRDL2 small-molecule binders, primary screen, biochemical, small-molecule microarray, 635 nm fluorescence (AID 1126); details: small-molecule microarray binding, fluorescence 635 nm; higher = more signal;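 also: printed compound slides probed with Chrdl2 protein at 4 µg/mL for 1 h at 4 C; score merges 667 nm emission intensity with signal to noise over three replicate slides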
[10] = biological target: Concanavalin-A (Canavalia ensiformis) (UniProt P02866); test: ConA small-molecule binders, primary screen, artefact control for SMM control protein annotation, biochemical, small-molecule microarray, Alexa647 label, 635 nm (AID 1127); details: ConA-A647 binding fluorescence, higher = more signal;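 also: z combines 667 nm emission intensity with signal-to-noise across three replicate slides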
[11] = anti-His antibody binders, primary screen, artefact control for SMM control protein annotation, biochemical, small-molecule microarray, 635 nm fluorescence (AID 1128); details: anti-His Alexa647 antibody binding, higher = more signal;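 also: score merges feature fluorescence with signal-to-noise for each printed compound spot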
[12] = tested on: Human papillomavirus type 1a E7 protein (residues 1-88); test: HPV1a E7 small-molecule binders, primary screen, biochemical, small-molecule microarray, residues 1-88, 635 nm (AID 1129); details: small-molecule microarray binding, fluorescence 635 nm; higher = more signal
[13] = biological target: Focal adhesion kinase 1 (Homo sapiens) (UniProt Q05397); test: small-molecule microarray binders of FAK, primary screen, biochemical, 635/667 nm fluorescence, BSA, DTT (AID 1130); details: PTK2 binding, 635 nm fluorescence, higher = more signal;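 also: composite of spot emission at 667 nm and signal to noise over triplicate slides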
[14] = tested on: Fibrinogen (Alexa647-labelled); test: fibrinogen binders on compound microarrays, profiling panel, artefact control for SMM control-protein annotation, biochemical, small-molecule microarray, 635/667 nm fluorescence (AID 1131); details: fibrinogen-A647 binding fluorescence, higher = more signal;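 also: z-score merges 667 nm fluorescence with per-spot signal-to-noise over triplicate slides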
[15] = biological target: Follistatin (Homo sapiens) (UniProt P19883); test: follistatin binders on small-molecule microarrays, primary screen, biochemical, small-molecule microarray, 635/667 nm fluorescence (AID 1132); details: FST binding, 635 nm fluorescence, higher = more signal
[16] = biological target: Fibroblast growth factor 2 (Homo sapiens) (UniProt P09038); test: FGF2 binders on small-molecule microarrays, primary screen, biochemical, small-molecule microarray, 635/667 nm fluorescence (AID 1133); details: small-molecule microarray binding, FGF2, fluorescence 635/667; higher = more signal
[17] = mitochondrial membrane potential change in A549 cells, profiling panel, cell-based, JC-1 fluorescence, basal, 24 h, 100 nL (AID 1138); details: higher = more signal;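 also: A549 lung adenocarcinoma cells under basal conditions with no added stimulus; test concentration not given here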
[18] = tested on: Lefty1; test: Lefty1 binders on small-molecule microarrays, primary screen, biochemical, small-molecule microarray, 635/667 nm fluorescence (AID 1139); details: small-molecule microarray binding, fluorescence 635/667; higher = more signal
[19] = tested on: wheat germ agglutinin (Triticum aestivum), Alexa647-labelled; test: wheat germ agglutinin binders on compound microarrays, profiling panel, artefact control for SMM control-protein annotation, biochemical, small-molecule microarray, 635/667 nm fluorescence (AID 1140); details: WGA-A647 binding, 635 nm fluorescence, higher = more signal;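 also: score merges 667 nm feature emission with signal to noise over triplicate slides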
[20] = biological target: Luciferin 4-monooxygenase (Photinus pyralis) (UniProt P08659); test: firefly luciferase enzyme inhibitors, primary screen, biochemical, luminescence, purified enzyme, 2006 set (AID 1141); details: SteadyGlo luminescence, 30 min, higher = more signal, called active from +8 up or from −8 down;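 also: cell-free assay with purified firefly luciferase at 100 ng per well in PBS; test concentration not given here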
Chain of Luciferin 4-monooxygenase (Photinus pyralis) (P08659 whole entry, looked up): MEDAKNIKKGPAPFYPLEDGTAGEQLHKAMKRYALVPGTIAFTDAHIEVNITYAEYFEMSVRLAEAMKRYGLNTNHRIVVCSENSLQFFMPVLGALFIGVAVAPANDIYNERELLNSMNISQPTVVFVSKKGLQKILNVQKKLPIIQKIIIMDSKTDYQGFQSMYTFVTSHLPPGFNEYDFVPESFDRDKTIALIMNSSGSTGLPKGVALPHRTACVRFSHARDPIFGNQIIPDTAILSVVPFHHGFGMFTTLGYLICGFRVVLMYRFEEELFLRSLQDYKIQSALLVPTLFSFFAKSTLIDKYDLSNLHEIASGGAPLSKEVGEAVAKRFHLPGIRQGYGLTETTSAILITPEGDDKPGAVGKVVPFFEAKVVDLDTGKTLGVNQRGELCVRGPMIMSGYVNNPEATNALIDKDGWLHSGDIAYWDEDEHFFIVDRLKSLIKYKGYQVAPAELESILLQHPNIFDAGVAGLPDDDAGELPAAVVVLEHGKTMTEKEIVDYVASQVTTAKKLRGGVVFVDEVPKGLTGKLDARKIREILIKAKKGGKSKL

Chain of Concanavalin-A (Canavalia ensiformis) (P02866 whole entry, looked up): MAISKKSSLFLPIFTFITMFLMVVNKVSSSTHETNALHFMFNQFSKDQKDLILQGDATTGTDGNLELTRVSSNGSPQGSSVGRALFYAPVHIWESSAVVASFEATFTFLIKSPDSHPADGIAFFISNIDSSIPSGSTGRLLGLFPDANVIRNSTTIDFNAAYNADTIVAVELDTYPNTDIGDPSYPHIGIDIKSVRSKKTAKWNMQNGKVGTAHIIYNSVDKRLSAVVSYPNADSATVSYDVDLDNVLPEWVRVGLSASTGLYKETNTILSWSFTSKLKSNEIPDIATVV
Chain of Fibroblast growth factor 2 (Homo sapiens) (P09038 whole entry, looked up): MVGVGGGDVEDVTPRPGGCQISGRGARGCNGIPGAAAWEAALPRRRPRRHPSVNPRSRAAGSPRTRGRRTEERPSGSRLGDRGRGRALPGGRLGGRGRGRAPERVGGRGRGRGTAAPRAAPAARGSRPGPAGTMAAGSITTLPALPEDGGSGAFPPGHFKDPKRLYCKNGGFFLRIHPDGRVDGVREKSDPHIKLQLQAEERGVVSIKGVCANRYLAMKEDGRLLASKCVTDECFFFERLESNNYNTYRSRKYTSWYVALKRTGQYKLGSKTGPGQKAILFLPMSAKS
Chain of Follistatin (Homo sapiens) (P19883 whole entry, looked up): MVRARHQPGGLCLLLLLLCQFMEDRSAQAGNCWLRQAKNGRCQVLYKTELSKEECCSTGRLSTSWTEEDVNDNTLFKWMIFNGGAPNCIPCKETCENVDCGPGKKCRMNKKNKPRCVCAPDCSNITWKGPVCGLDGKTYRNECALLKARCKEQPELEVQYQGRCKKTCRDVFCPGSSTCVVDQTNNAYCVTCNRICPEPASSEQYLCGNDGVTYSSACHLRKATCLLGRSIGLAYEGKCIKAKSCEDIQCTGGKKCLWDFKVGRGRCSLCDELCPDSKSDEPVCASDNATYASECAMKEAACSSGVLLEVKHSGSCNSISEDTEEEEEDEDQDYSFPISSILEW
Chain of Focal adhesion kinase 1 (Homo sapiens) (Q05397 whole entry, looked up): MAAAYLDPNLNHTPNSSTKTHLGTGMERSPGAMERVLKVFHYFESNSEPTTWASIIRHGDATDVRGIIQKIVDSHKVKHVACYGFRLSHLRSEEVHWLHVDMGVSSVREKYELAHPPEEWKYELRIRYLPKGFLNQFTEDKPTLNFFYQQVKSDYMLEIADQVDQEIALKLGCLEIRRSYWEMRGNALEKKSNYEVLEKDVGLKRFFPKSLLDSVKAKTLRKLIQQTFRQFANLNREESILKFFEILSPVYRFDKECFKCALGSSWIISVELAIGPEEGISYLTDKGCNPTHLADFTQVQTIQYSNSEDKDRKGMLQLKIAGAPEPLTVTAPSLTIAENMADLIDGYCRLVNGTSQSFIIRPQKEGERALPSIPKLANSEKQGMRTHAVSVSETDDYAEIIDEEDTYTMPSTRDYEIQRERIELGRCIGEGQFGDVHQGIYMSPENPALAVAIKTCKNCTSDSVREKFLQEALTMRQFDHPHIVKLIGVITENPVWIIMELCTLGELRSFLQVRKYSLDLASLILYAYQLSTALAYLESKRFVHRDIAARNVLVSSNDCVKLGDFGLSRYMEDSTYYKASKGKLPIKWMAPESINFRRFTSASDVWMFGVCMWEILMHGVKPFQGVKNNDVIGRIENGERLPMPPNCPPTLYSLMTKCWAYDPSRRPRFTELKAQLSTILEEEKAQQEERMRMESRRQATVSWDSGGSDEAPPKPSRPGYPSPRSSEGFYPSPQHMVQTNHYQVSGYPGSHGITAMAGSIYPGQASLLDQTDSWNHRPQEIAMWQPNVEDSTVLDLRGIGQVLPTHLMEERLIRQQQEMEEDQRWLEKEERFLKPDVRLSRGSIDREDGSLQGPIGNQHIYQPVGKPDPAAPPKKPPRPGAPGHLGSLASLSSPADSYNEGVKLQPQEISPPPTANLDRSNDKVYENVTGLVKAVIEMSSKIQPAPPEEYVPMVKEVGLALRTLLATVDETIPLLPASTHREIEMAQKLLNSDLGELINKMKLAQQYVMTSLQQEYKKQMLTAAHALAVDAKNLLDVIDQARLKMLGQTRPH
Chain of Albumin (Bos taurus) (P02769 whole entry, looked up): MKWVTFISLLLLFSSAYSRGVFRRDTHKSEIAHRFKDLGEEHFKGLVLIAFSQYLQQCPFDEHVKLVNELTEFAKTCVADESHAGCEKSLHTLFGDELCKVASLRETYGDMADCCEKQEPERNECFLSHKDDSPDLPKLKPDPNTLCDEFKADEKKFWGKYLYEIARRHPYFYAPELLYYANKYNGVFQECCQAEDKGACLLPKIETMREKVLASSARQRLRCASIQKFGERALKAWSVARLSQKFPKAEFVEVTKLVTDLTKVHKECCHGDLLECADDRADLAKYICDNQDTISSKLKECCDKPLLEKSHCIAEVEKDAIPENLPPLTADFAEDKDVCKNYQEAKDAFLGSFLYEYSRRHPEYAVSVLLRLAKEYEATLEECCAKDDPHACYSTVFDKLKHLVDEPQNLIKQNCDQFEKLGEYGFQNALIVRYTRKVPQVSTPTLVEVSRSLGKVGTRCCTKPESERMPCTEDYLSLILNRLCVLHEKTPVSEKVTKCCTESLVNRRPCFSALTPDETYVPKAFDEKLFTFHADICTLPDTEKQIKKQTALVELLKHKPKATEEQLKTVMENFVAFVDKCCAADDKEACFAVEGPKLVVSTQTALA

Row | SMILES | composite z-score [1] | composite Z-score [2] | composite z-score [3] | composite z-score [4] | composite z-score [5] | composite z-score [6] | composite z-score [7] | composite z-score [8] | composite z-score [9] | composite z-score [10] | composite z-score [11] | composite z-score [12] | composite z-score [13] | composite z-score [14] | composite z-score [15] | composite z-score [16] | z-score [17] | composite z-score [18] | composite z-score [19] | z-score [20]
1 | CN1C=C(C(=O)OCCS(C)(=O)=O)C(C(=O)OCCS(C)(=O)=O)=CC(CCCO)=CC1c1cccs1 (stereo not given) | -0.945 | 1.4 (inactive) | -0.132 | -0.0837 | -0.167 | -0.12 | 0.0548 | 1.13 | 0.443 | -0.508 | 0.478 | 0.77 | 0.275 | -0.463 | 0.775 | 0.371 | 3.12 | 1.07 | -0.485 | -1.52 (inactive)
2 | C[N+](C)(C)CCCC[C@@H]1NC(=O)[C@@H]2C[C@H](C(=O)NCCCCCNC(=O)CS)[C@H](c3ccc(O)cc3)N2C1=O | -0.172 | -0.419 (inactive) | -0.152 | -0.179 | 0.728 | 1.05 | 0.453 | 0.245 | -0.479 | 1.12 | 1.6 | 0.076 | -0.0206 | 0.141 | 1.46 | 1.19 | 1.52 | 1.02 | 0.477 | -0.703 (inactive)
3 | COc1ccc(C#Cc2ccc3c(c2)[C@]2(C(=O)N3)[C@H](c3ccc(O)cc3)N3[C@H](c4ccccc4)[C@H](c4ccccc4)OC(=O)[C@H]3[C@@H]2C(N)=O)cc1 | -0.524 | 1.08 (inactive) | -0.299 | -0.147 | 0.662 | 1.25 | 0.0742 | 0.278 | -1.54 | -0.211 | 2.17 | -0.0669 | 0.627 | -0.063 | -0.482 | -0.617 | -1.59 | -0.9 | -0.0907 | -1.44 (inactive)
4 | C=C(COC)C(=O)CC[C@H](OC(=O)c1cccnc1)c1cccc(OCCO)c1 | -0.197 | -0.19 (inactive) | 0.53 | 0.156 | 0.608 | 0.613 | 0.123 | 0.579 | 0.601 | -0.0509 | -0.107 | 0.0325 | 0.481 | -0.09 | 0.896 | 1.57 | 1.39 | 1.05 | -0.363 | -2.13 (inactive)
5 | C=CCNC(=O)[C@H]1[C@@H]2C(=O)O[C@@H](c3ccccc3)[C@@H](c3ccccc3)N2[C@@H](c2ccccc2OCCO)[C@]12C(=O)N(C(=O)OCCOC)c1ccc(C#CCCO)cc12 | 0.0097 | 0.433 (inactive) | 0.142 | 0.399 | 0.417 | 1.79 | 0.665 | 1.32 | 1.18 | 1.11 | 1.34 | 1.09 | 1.02 | 0.614 | 1.42 | 1.72 | 1.7 | 0.817 | 0.958 | -1.66 (inactive)
6 | C#CCOc1ccc(C[C@H]2C(=O)O[C@H](Cc3ccccc3)[C@H](/C=C/C3CC3)N2CC#C)cc1 | -0.0855 | 0.319 (inactive) | -0.165 | -0.172 | 0.643 | -0.104 | 0.0683 | -0.0391 | 0.445 | -0.224 | -0.146 | 0.128 | 0.386 | 0.273 | -0.322 | -0.349 | 4.32 | -0.433 | -0.311 | -0.968 (inactive)
7 | CC(C)(C)OC(=O)CC[C@@]12N=C(c3ccc(OCCCO)cc3)O[C@@H]1c1ccccc1N(Cc1ccccc1)C2=O | 0.0674 | 1.83 (inactive) | -0.122 | -0.0318 | 0.434 | 1.67 | 0.583 | 1.15 | 0.145 | 1.05 | 2.92 | 1 | 1.16 | 0.214 | 1.39 | 0.54 | 1.43 | 0.345 | 0.036 | -2.14 (inactive)
8 | CC(C)C[C@@H]1NC(=O)[C@H]2C[C@@H](C(=O)NCCCC[N+](C)(C)C)[C@@H](c3cccc(OCCO)c3)N2C1=O | 0.252 | 0.331 (inactive) | 0.217 | -0.19 | 0.475 | 1.89 | 0.987 | 0.848 | 0.938 | 0.476 | 3.29 | -0.146 | -0.153 | -0.236 | 1.25 | 1.61 | 1.31 | 1.39 | -0.102 | -1.97 (inactive)
9 | NCCCCCNC(=O)[C@H]1C[C@H]2C(=O)NCC(=O)N2[C@H]1c1ccc(O)cc1 | 1.06 | 0.696 (inactive) | 0.0596 | -0.105 | 0.685 | 1.08 | 0.521 | 1.29 | 1.14 | 1.22 | 2.54 | 1.19 | 0.366 | 0.97 | 1.48 | 1.75 | 0.68 | 1.69 | 1.3 | -1.04 (inactive)
10 | O=C(NCC(F)(F)F)[C@@H]1c2ccccc2C(=O)N(C2Cc3ccccc3C2)[C@H]1c1ccc(CO)cc1 | 0.0975 | -1.34 (inactive) | -0.0362 | -0.0907 | 0.414 | -0.0023 | 0.386 | -0.945 | -1.3 | -1 | -1.02 | -0.801 | -0.26 | -1.58 | -0.871 | -0.485 | 2.62 | -1.25 | -2.05 | -1.04 (inactive)
11 | C=CCC1(CC=C)C[C@H]2CO[C@H](c3ccc(OC)cc3)N2C1=O | -1.14 | -0.258 (inactive) | -0.154 | -0.155 | 0.448 | -0.348 | 0.157 | -0.082 | 1.3 | 0.0736 | 0.413 | -0.154 | -0.256 | -0.78 | 1.23 | 0.15 | 1.31 | 0.458 | 1.28 | -1.13 (inactive)
